Screening results: PubChem BioAssay, National Center for Advancing Translational Sciences (NCATS)
TDP1 cell CPT = DT40-hTDP1 cell growth loss with CPT; AID 686979; chicken DT40 Tdp1-/-;hTDP1 cells + 20 nM CPT, ATP luminescence, 48 h; Potency, µM (top dose mostly 46.2 µM), for inactives: top-dose activity change, negative = growth inhibition, most hits filed as inhibitors; 12% of 420,000 active; also: % is scaled to controls: 0 for no effect and ±100 for the full control effect; nearly all actives have a fitted effect of over 55% in size
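Cell growth measured by CellTiter-Glo luminescence after a minimum 48 h, 37 C compound exposure with 20 nM CPT in Tdp1-knockout DT40 cells stably expressing hTDP1, seeded 400/well; qHTS titration format.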
HT1080NT lethal = kills 2HG-producing HT-1080-NT fibrosarcoma cells. HT-1080-NT fibrosarcoma viability, CellTiter-Glo ATP luminescence, 48 h. Potency, µM (series often up to 46.1 µM), without a hit: top-dose activity, negative = less viability, actives largely listed as cytotoxic. 1.6% of 360,000 active. AID 686970;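 also: NT is the 2HG producing partner of a matched IDH1 knockdown line; 0% = DMSO-treated cells and -100% = media-only wells without cells; nearly all actives have a fitted effect of over 55% in size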
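Toxicity toward the 2HG-producing NT line was scored as %Activity, normalised to DMSO and no-cell wells, from CellTiter-Glo luminescence after 48 hours' treatment.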
HepG2 tox = kills HepG2 cells in TGF-b inhibitor counter-screen. 0.76% of 410,000 active. HepG2 CAGA-GFP viability, ATP luminescence, 18 h. AID 588856. Potency, µM (doses to about 46.1 µM), for inactives: at the highest dose activity change, negative = cytotoxicity, most hits filed as cytotoxic
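HepG2 CAGA-GFP cells (1000/well, DMEM with 1% FBS) received compound, then TGF-beta at 500 pg/mL final, and were incubated 18 hours at 37 degrees C. Viability was read by CellTiter-Glo luminescence. Media-only wells were set as complete cell-killing and DMSO as no toxicity.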
HT1080 IDH1KD tx = toxicity to HT-1080 IDH1 knockdown cells (counter line). HT-1080 IDH1 knockdown viability, ATP luminescence, 48 h. Potency, µM (series often up to 46.1 µM), for inactives: top-dose activity, negative = toxicity, actives largely listed as cytotoxic. 2% of 360,000 active;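 also: 0% = DMSO wells and -100% = cell-free medium wells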
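Luminescent ATP read-out (CellTiter-Glo, 10 min at room temperature) after 48 h compound exposure at 37 °C gave viability of IDH1-knockdown HT-1080 cells. Activity was normalised to DMSO and cell-free wells, then fitted as concentration-response curves.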
DT40 TDP1 no CPT = qHTS for Inhibitors of human tyrosyl-DNA phosphodiesterase 1 (TDP1): qHTS in cells in absence of CPT; DT40 Tdp1-/- hTDP1 cells, no CPT, ATP luminescence, 48 h; Potency, µM (titrated, usually from 46.2 µM), inactives show at the top dose activity change, negative = growth inhibition, usual class: inhibitors; 15% of 420,000 active; AID 686978, 2013; also: % is scaled to controls: 0 for no effect and ±100 for the full control effect; nearly all actives have a fitted effect of over 55% in size
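Seeded 400 DT40-hTDP1 cells/well (vehicle DMSO, no 20 nM CPT); pinned compounds; ≥48 hr at 37 °C; CellTiter-Glo luminescence as viability measure.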
TGFb SMAD3 inh = inhibitors of TGF-b signaling; HepG2 CAGA-GFP TGF-b/SMAD3 reporter, GFP fluorescence, 18 h; TGF-beta stimulated, 500 pg/mL final; Potency, µM (doses to about 46.1 µM), for the others: top-dose activity, negative = inhibition, actives largely listed as inhibitors; 1.2% of 410,000 active; AID 588855; also: % is scaled to controls: 0 for no effect and ±100 for the full control effect; nearly all actives have a fitted effect of over 65% in size
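Inhibition of TGF-beta-driven CAGA-GFP reporter expression in HEPG2 cells is measured by cellular GFP fluorescence after 18 h stimulation with 500 pg/mL recombinant TGF-beta in 1% FBS medium at 37 degrees C.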
* = called active by the depositor; ? = inconclusive; · = not tested or not shown; [ ] = remark or other dose. Only some compounds are listed: those with a hit (about 17% of all), similar ones and a draw of the others. Calls follow the shape of the dose curve; as a rule, active = well fitted curve in the direction sought with a large enough effect; inconclusive = small, poorly fitted or top-dose-only effect, or another doubt; inactive = no such curve, though single readings can be large; an effect the other way counts as inactive or inconclusive. Potency is read from the fitted curve at half-maximal effect.

SMILES	TDP1 cell CPT	HT1080NT lethal	HepG2 tox	HT1080 IDH1KD tx	DT40 TDP1 no CPT	TGFb SMAD3 inh
CCCCNc1c(-c2cccnc2)nc2nc(C)cc(C)n12	?	18%	·	11%	12µM*	·
CCOC(=O)c1c(NC(=O)Cn2nnc3ccccc32)sc2c1CCC(C)C2 (stereo not drawn)	23µM*	-15%	-2%	-4%[9.24 µM]	23µM*	-10%
Cc1ccc(C)c(CN2C(=O)c3ccccc3S(=O)(=O)c3ccc(C(=O)N4CCN(c5ccccn5)CC4)cc32)c1	?	·	-23%	·	?	·
CCOC(=O)c1cc(-c2ccccc2)n(CCC(=O)NCCc2ccccc2)c1C	21µM*	·	-19%	·	16µM*	0%
CC(C)C(C)/C=C/C(C)C1CCC2C3=CC=C4CC(O)CCC4(C)C3CCC21C (stereo not drawn)	-1%	·	·	·	-19%	·
C=CCn1c(=N)n(CC(=O)c2cccc([N+](=O)[O-])c2)c2ccccc21	?	-18%	0%	0%	?	0%
C=N[C@@H](C(=O)N[C@@H]1C(=O)N2[C@@H]1SC(C)(C)[C@@H]2C(=O)O)c1ccccc1	-21%	·	·	·	-11%	·
N#CC(=C1C=CC(=NO)C(Cl)=C1)c1ccc(Cl)cc1	4.6µM*	-22%	-19%	?	3.7µM*	?
O=C(CNC(=O)c1ccccc1)OCC(=O)c1cccc2ccccc12	?	·	-4%	·	?	16%
CCC(=O)N1CCc2cc(S(=O)(=O)NCCC(=O)N3CCN(c4cccc(OC)c4)CC3)ccc21	?	-6%	-6%	-4%	13µM*	-12%
Cc1[nH]nc2c1C(=O)CCC2	23µM*	16%	-1%	23%	18µM*	-9%
COC(=O)C1=C(C(=O)OC)[C@@H]2N(Cc3ccccc3)c3ccccc3[C@@]23C[C@@H](C(=O)OC)N(C(=O)c2ccc(Br)cc2)C3=N1	?	-18%	-10%	?	18µM*	10µM*
CCOC(=O)c1c(C)[nH]c(C)c1S(=O)(=O)NCC(=O)Nc1ccc(CC)cc1	-27%	·	-17%	·	-20%	?
Cc1ccc(-c2nc(CNC(=O)c3ccco3)cs2)cc1	?	-8%	-12%	-8%	?	-6%
NC(=O)C1CCN(C(=O)c2ccc(NC(=O)c3nsc4ccccc34)cc2)CC1	?	·	-24%	·	?	2%
COc1ccc(N=c2oc3c(OC)cccc3cc2C(=O)NCc2ccco2)cc1OC	12µM*	0%	1%	11%	7.3µM*	13%
CCOc1cc(C(N)=O)cc(OCC)c1OCC	-4%	8%	1%	9%	-12%	5%
COc1ccc(-c2sc3cc4c(cc3c2-c2ccc(OCCN3CCOCC3)cc2)OCO4)cc1	?	3%	-10%	0%	?	-4%
COC(=O)c1ccc(C(=O)O)nc1	10%	20%	-11%	19%	3%	30%
CCN(CC)S(=O)(=O)c1ccc(S(=O)(=O)N2CCC(N3CCCCC3)CC2)cc1	4%	15%	-1%	8%	-11%	-5%
O=C(NC(=S)N(Cc1ccccc1)Cc1ccccc1)C1CCCCC1	?	-6%	3%	1%	23µM*	14%
CC1(C(=O)Nc2ccc3c(c2)OCO3)CCN1C(=O)Cc1ccc(-c2ccccc2)cc1 (stereo not drawn)	7.3µM*	?	-21%	?	4.6µM*	-7%
Cc1ccc(NC(=O)c2cccc(S(=O)(=O)N3CCCCC3)c2)cc1	-17%	-15%	-25%	-13%	?	?
